Data: PubChem BioAssay (NCATS)
Results filed as inconclusive are left out. A call without a number means that no potency is given here. The source made the active and inactive calls. The call rests on the fitted dose curve; in most records, active means well fitted curve in the direction sought with a large enough effect; inconclusive means small, poorly fitted or top-dose-only effect, or another doubt; inactive means no such curve, though single readings can be large; an effect the other way counts as inactive or inconclusive.

Key:
[1] = test system: Zika virus NS2B-NS3 protease (linked construct); test: Confirmatory screen NINDS AMC qHTS for Zika virus inhibitors (AID 1347152); further: nearly all actives have a fitted effect of over 70% in size; further: potency means the concentration at half of the fitted maximal effect
Method in brief: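 Purified NS2B-NS3 protease with NS2B hydrophilic domain linked to NS3 protease domain by flexible linker, 1 nM final in 10 mM Tris-HCl pH 8.0, 0.01% Tween 20. Compounds preincubated 15 min, room temperature; Bz-Nle-KRR-AMC 10 microM (Km 18.3 µM); 15-min fluorescence change, 4-parameter Hill fit.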

[2] = test system: Zika virus NS2B-NS3 protease (unlinked complex); test: Primary screen GU Rhodamine qHTS for Zika virus inhibitors: Unlinked NS2B-NS3 protease assay (AID 1347159); further: nearly all actives have a fitted effect of over 60% in size
Method in brief: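 A qHTS format was used, with compound concentrations ranging up to 114 microM. Each compound was preincubated with 25 nM NS2B-NS3 protease, and the substrate was then added at 1.5 microM. Curves were fitted with a 4-parameter Hill model.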

[3] = test system: Zika virus NS2B-NS3 protease (linked construct); test: Primary screen NINDS Rhodamine qHTS for Zika virus inhibitors (AID 1347160); further: nearly all actives have a fitted effect of over 55% in size
Method in brief: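 Kinetic fluorescence (Ex 480 nm, Em 540 nm) over 15 min with 1.5 microM Rhodamine110 peptide and 25 nM linked protease.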

[4] = test system: Zika virus NS2B-NS3 protease (unlinked complex); test: Confirmatory screen GU AMC qHTS for Zika virus inhibitors (AID 1347153); further: nearly all actives have a fitted effect of over 70% in size
Method in brief: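 Fluorescence change (ex 340/em 450 nm) over 15 min, ~20% substrate conversion, normalized to no-inhibitor and no-enzyme controls, then Hill-fitted. Unlinked protease at 25 nM; AMC peptide 10 µM.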

[5] = ZIKV-mCherry secondary qHTS for Zika virus inhibitors (AID 1347158); further: top concentration of the series differs between compounds
Method in brief: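 Vero, 5,000 cells/well, o/n 37 °C; cpd pin-transferred in DMSO; ZIKV-mCherry MOI 1, 48-72 h 37 °C; 32% PFA stock fix, Hoechst; imaged 10x DAPI/mCherry; mCherry+ threshold 450 RFU; % infection.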

[6] = test system: Zika virus NS2B-NS3 protease (unlinked); test: Optimization of GU AMC qHTS for Zika virus inhibitors: Unlinked NS2B-NS3 protease assay (AID 1347151); further: nearly all actives have a fitted effect of over 80% in size; further: potency means the concentration at half of the fitted maximal effect
Method in brief: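 Noncovalent complex of NS2B hydrophilic domain and NS3 protease domain, 25 nM final, in 10 mM Tris-HCl pH 8.0, 0.01% Tween 20. AMC fluorescence change over 15 min at room temperature was fitted to a 4-parameter Hill equation.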

[7] = test system: Zika virus NS2B-NS3 protease; test: Primary screen GU AMC qHTS for Zika virus inhibitors (AID 1347154); further: nearly all actives have a fitted effect of over 70% in size; further: potency means the concentration at half of the fitted maximal effect
Method in brief: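 Unlinked Zika NS2B hydrophilic domain–NS3 protease complex at 25 nM in 10 mM Tris-HCl pH 8.0, 0.01% Tween 20, with an AMC peptide substrate. Fluorescence change (340/450 nm) over 15 min at room temperature, normalized to controls, fitted to 4-parameter Hill.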

**Q.** Which results are given for `CC(=O)N(C)c1cccc(-c2ccnc3c(C(=O)c4cccs4)cnn23)c1`?
**A.** Potency [1]: 24.1 µM (active); Potency [2]: inactive; Potency [3]: inactive

**Q.** Which results are given for `CC(C)Oc1cccnc1N(C)C1CCN(Cc2ccccc2)CC1`?
**A.** Potency [1]: inactive; outcome [4]: inactive

**Q.** For `O=C1C(I)=CC(=C(c2cc(I)c(O)c(I)c2)c2ccccc2C(=O)O)C=C1I`, which outcome [5] is on record?
**A.** Its outcome is “inactive”.

**Q.** For `O=C(O)c1cc(Oc2ccc(C(F)(F)F)cc2Cl)ccc1[N+](=O)[O-]`, which outcome [5] is on record?
**A.** The outcome was “inactive”.

**Q.** For `O=C1CCCN1CC#CCN1CCCC1`, which Potency [6] is on record?
**A.** Its Potency is “inactive”.

**Q.** What about the Potency [7] of the same molecule?
**A.** Its Potency is “inactive”.

**Q.** Which Potency [7] does the source give for `CN[C@@H]1Cc2cccc3[nH]c(=O)n(c23)C1` here?
**A.** The Potency was “inactive”.

**Q.** For `CCC(=O)O[C@@H]1C=C2CCC3C(CCC4(C)C3CC[C@@H]4OC(=O)CC)C2CC1` (stereo not given in full), which Potency [7] is on record?
**A.** Its Potency is “inactive”.

**Q.** Which Potency [6] does the source give for `CCCN1CCO[C@@H]2c3cc(O)ccc3OC[C@H]21` here?
**A.** Its Potency is “inactive”.

**Q.** What about the Potency [7] of the same molecule?
**A.** The Potency was “inactive”.

**Q.** With `COc1cc2cc(c1Cl)N(C)C(=O)C[C@H](OC(=O)C(C)C)[C@]1(C)O[C@H]1[C@H](C)[C@@H]1C[C@@](O)(NC(=O)O1)[C@H](OC)C=CC=C(C)C2` as the molecule, how does the Potency [7] read?
**A.** The Potency was “inactive”.

**Q.** For `c1ccc2sc(C3(N4CCCCC4)CCCCC3)cc2c1`, which Potency [6] is on record?
**A.** Its Potency is “inactive”.

**Q.** And the Potency [7]?
**A.** The Potency was “inactive”.

**Q.** Which Potency [6] does the source give for `COC(=O)[C@@H](N)CCCN=C(N)N[N+](=O)[O-]` here?
**A.** The Potency was “inactive”.

**Q.** What about the Potency [7] of the same molecule?
**A.** The Potency was “inactive”.

**Q.** Which Potency [6] does the source give for `NC(CP(=O)(O)O)C(=O)O` (stereo not given) here?
**A.** Its Potency is “inactive”.

**Q.** And the Potency [7]?
**A.** The Potency was “inactive”.

**Q.** With `Cc1nccc2c1[nH]c1ccccc12` as the molecule, how does the Potency [6] read?
**A.** Its Potency is 26.7 µM (active).

**Q.** And the Potency [7]?
**A.** Its Potency is 26.7 µM (active).

**Q.** Which Potency [6] does the source give for `S=C(NC1CCCCC1)N1CCC(c2cnc[nH]2)CC1` here?
**A.** The Potency was “inactive”.

**Q.** What about the Potency [7] of the same molecule?
**A.** Its Potency is “inactive”.

**Q.** And the Potency [2]?
**A.** The Potency was “inactive”.

**Q.** What about the Potency [3] of the same molecule?
**A.** Its Potency is “inactive”.

**Q.** Which Potency [6] does the source give for `O=C(N[C@H]1CN2CCC1CC2)c1ccc(Cl)cc1` here?
**A.** The Potency was “inactive”.

**Q.** What about the Potency [7] of the same molecule?
**A.** Its Potency is “inactive”.

**Q.** And the Potency [2]?
**A.** Its Potency is “inactive”.

**Q.** What about the Potency [3] of the same molecule?
**A.** The Potency was “inactive”.

**Q.** With `CC[C@@H](C(N)=O)N1CCCC1=O` as the molecule, how does the Potency [6] read?
**A.** The Potency was “inactive”.

**Q.** And the Potency [7]?
**A.** The Potency was “inactive”.

**Q.** For `C=CCON=C(C[C@H]1O[C@@H]2O[C@]3(C)CC[C@@H]4[C@H](C)CC[C@@H]([C@H]1C)[C@@]24OO3)[C@H]1O[C@@H]2O[C@]3(C)CC[C@H]4[C@H](C)CC[C@@H]([C@@H]1C)[C@@]24OO3`, which Potency [7] is on record?
**A.** Its Potency is “inactive”.

**Q.** What does the source list for `CCCN(CCC)[C@@H]1CCc2ccc(O)cc2C1`?
**A.** Potency [6]: inactive; Potency [7]: inactive

**Q.** Which Potency [6] does the source give for `NCCc1c[nH]c2ccc(O)cc12` here?
**A.** The Potency was “inactive”.

**Q.** And the Potency [7]?
**A.** The Potency was “inactive”.

**Q.** What about the Potency [3] of the same molecule?
**A.** The Potency was “inactive”.

**Q.** For `CC(=O)NCCc1c[nH]c2ccccc12`, which Potency [6] is on record?
**A.** Its Potency is “inactive”.

**Q.** What about the Potency [7] of the same molecule?
**A.** The Potency was “inactive”.

**Q.** What about the Potency [2] of the same molecule?
**A.** The Potency was “inactive”.

**Q.** What about the Potency [3] of the same molecule?
**A.** The Potency was “inactive”.

**Q.** For `NCCc1c[nH]c2ccccc12`, which Potency [6] is on record?
**A.** The Potency was “inactive”.

**Q.** What about the Potency [7] of the same molecule?
**A.** Its Potency is “inactive”.

**Q.** What about the Potency [3] of the same molecule?
**A.** The Potency was “inactive”.

**Q.** Which Potency [7] does the source give for `O=C(O)C(Cl)Cl` here?
**A.** The Potency was “inactive”.

**Q.** Which Potency [6] does the source give for `O=C(O)Cc1cnc[nH]1` here?
**A.** Its Potency is “inactive”.

**Q.** What about the Potency [7] of the same molecule?
**A.** The Potency was “inactive”.

**Q.** Which Potency [7] does the source give for `COC1=CC(C)=C[C@@H](C)[C@@H](O)[C@@H](C)CC(C)=CC=C[C@H](OC)[C@H]([C@@H](C)[C@@H](O)[C@H](C)[C@@]2(O)C[C@@H](O)[C@H](C)[C@@H](C(C)C)O2)OC1=O` here?
**A.** Its Potency is “inactive”.

**Q.** What does the source list for `NC1CCc2cc(O)c(O)cc2C1` (stereo not given)?
**A.** Potency [6]: inactive; Potency [7]: inactive

**Q.** Which Potency [6] does the source give for `C[C@@H](N)Cc1cnc[nH]1` here?
**A.** Its Potency is “inactive”.

**Q.** What about the Potency [7] of the same molecule?
**A.** Its Potency is “inactive”.

**Q.** With `C#CCOC(=O)C1=CCCN(C)C1` as the molecule, how does the Potency [6] read?
**A.** The Potency was “inactive”.

**Q.** What about the Potency [7] of the same molecule?
**A.** The Potency was “inactive”.

**Q.** For `CC=C(C)C(=O)N[C@@H](c1ccccc1)[C@@H](O)C(=O)O[C@H]1C[C@@]2(O)[C@@H](OC(=O)c3ccccc3)[C@@H]3[C@]4(OC(C)=O)CO[C@@H]4C[C@H](O)[C@@]3(C)C(=O)[C@H](OC(C)=O)C(=C1C)C2(C)C`, which Potency [7] is on record?
**A.** Its Potency is “inactive”.

**Q.** With `CCO/N=C(\CC)C1=C(O)CC(c2c(C)cc(C)cc2C)CC1=O` (stereo not given) as the molecule, how does the Potency [7] read?
**A.** The Potency was “inactive”.

**Q.** For `C[C@]12CC[C@@H]3[C@@H](CCC4=CC(=O)CC[C@@H]43)[C@@H]1CC[C@@H]2OC(=O)CCc1ccccc1`, which Potency [7] is on record?
**A.** Its Potency is “inactive”.

**Q.** Which results are given for `NC(=NCCC[C@H](N)C(=O)O)N[N+](=O)[O-]`?
**A.** Potency [6]: inactive; Potency [7]: inactive

**Q.** Which Potency [6] does the source give for `NCc1cc(=O)[nH]o1` here?
**A.** The Potency was “inactive”.

**Q.** And the Potency [7]?
**A.** Its Potency is “inactive”.

**Q.** Which results are given for `CCCN(CCC)C1CCc2ccc(O)cc2C1` (stereo not given)?
**A.** Potency [6]: inactive; Potency [7]: inactive

**Q.** With `O=C(Cc1ccc(Cl)c(Cl)c1)N1CCCCC1CN1CCCC1` (stereo not given) as the molecule, how does the Potency [6] read?
**A.** Its Potency is “inactive”.

**Q.** And the Potency [7]?
**A.** The Potency was “inactive”.

**Q.** For `Clc1cnc(Oc2ccc(Oc3ncc(Cl)cc3Cl)cc2)c(Cl)c1`, which Potency [6] is on record?
**A.** The Potency was “inactive”.

**Q.** And the Potency [7]?
**A.** Its Potency is “inactive”.

**Q.** For `c1ccc(CCCN2CCN(CCOC(c3ccccc3)c3ccccc3)CC2)cc1`, which Potency [6] is on record?
**A.** The Potency was “inactive”.

**Q.** What about the Potency [7] of the same molecule?
**A.** Its Potency is “inactive”.

**Q.** For `Cc1c(C(=O)c2cccc3ccccc23)c2cccc3c2n1[C@H](CN1CCOCC1)CO3`, which Potency [7] is on record?
**A.** The Potency was “inactive”.

**Q.** Which Potency [7] does the source give for `O=S(=O)(CC1CS1)c1ccc(Oc2ccccc2)cc1` (stereo not given) here?
**A.** Its Potency is “inactive”.

**Q.** Which Potency [7] does the source give for `O=C(Oc1ccc([N+](=O)[O-])cc1)N1CCN(Cc2cccc(Oc3ccccc3)c2)CC1` here?
**A.** Its Potency is “inactive”.

**Q.** What about the Potency [2] of the same molecule?
**A.** The Potency was “inactive”.

**Q.** What about the Potency [3] of the same molecule?
**A.** The Potency was “inactive”.
